Assay outcomes: PubChem BioAssay, University of Kansas High Throughput Screening Laboratory
mHTT-CaM PPI inh: mutant huntingtin-calmodulin interaction inhibitors – biochemical, AlphaScreen, primary screen | inhibition, % at 15 µM | 190,000 compounds, 3.6% hits | P42858 | AlphaScreen His-mHTT/GST-CaM binding, luminescence;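 further: 0% = both proteins with DMSO and 100% = one protein alone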
Pf apPOL inh: Pf-apPOL inhibitors, biochemical, fluorescence; Recombinant Pf-apPOL, molecular beacon fluorescence, 1.5 h; 210,000 compounds, 0.25% hits; inhibition, % at 10 µM; Plasmodium falciparum apicoplast DNA polymerase (apPOL); AID 1794808, 2022
* marks the source's active call; other numbers are inactive results; . = no result shown; ! = not active in a repeat. Most compounds without a hit are left out; they make up all but 3.6% or so of the library. No stated cut-off is given here; in the data, active means inhibition above about 50%; inactive means the rest.

SMILES	mHTT-CaM PPI inh	Pf apPOL inh
Cc1cccc2sc(N(CCCN(C)C)C(=O)c3ccccc3Br)nc12	96*	-4
O=C(NC1CCN(c2ccccc2C(=O)N2CCCCC2)CC1)C1CCCC1	11	-15
Nc1ccccc1Nc1c([N+](=O)[O-])c(=O)oc2ccccc12	71*	0
COC(=O)C1=C(C(=O)OC)SC2(S1)C(C(=O)OC)=C(C(=O)OC)SC1=C2c2cc(OC)ccc2NC1(C)C	63*	.
COc1cc(Br)c(Br)cc1N	-11	.
COc1ccc(C=C2Oc3c(ccc4c3CN(Cc3ccncc3)CO4)C2=O)c(OC)c1	49	-26
O=c1cc(C(F)(F)F)[nH]n1-c1ccccc1	.	6
COc1ccc(CCNC(=O)C2CCCN(c3ccc(-c4ccco4)nn3)C2)cc1OC (stereo unspecified)	2	-7
O=C(c1cc(C2CC2)n(C2CCS(=O)(=O)C2)n1)N1CCN(c2cccc(Cl)c2)CC1 (stereo unspecified)	84*	-3
CC1CCCCC1NC(=O)c1cc(=O)[nH]c2ccc(S(=O)(=O)N3CCCCC3C)cc12 (stereo unspecified)	13	-11
O=C(/C=C/c1ccccc1)NC(Nc1cccnc1)C(Cl)(Cl)Cl (stereo unspecified)	31	0
Cc1cc2nn(Cc3ccccn3)c(=O)n2c(C(C)C)n1	-11	-2
CCCn1cc2c3c(cccc31)CN(C(=O)COc1ccccc1)CC2	50*	-1
COc1ccc(C=C2Oc3cc(OCC(=O)O)ccc3C2=O)cc1	4	61*
O=C1c2ccc(Br)cc2C(=O)N1CNc1cc(Cl)ccc1Cl	25	-1
Cc1cc(Cl)c(OCCCN2CCOCC2)c(Br)c1	-3	-5
Cc1c(-c2noc(C(=O)NC3CCCC3)n2)oc2c(C)cccc12	-10	0
O=c1[nH]c2ccc(Br)cc2c(-c2ccccc2)c1NS(=O)(=O)c1ccccc1	98*	21
O=C(Cc1ccc(Br)cc1)Nc1ncc([N+](=O)[O-])s1	12	-3
Cc1cccc(-n2ccnc2SCC(=O)Nc2cccc(C(F)(F)F)c2)c1	49	-5
COc1ccc(C2/C=C\CN(CC3CC3)[C@@H](Cc3ccccc3)C(=O)N2Cc2ccc(F)cc2)cc1 (stereo partly specified)	42	-1
O=C(CC1(O)C(=O)Nc2ccc(I)cc21)c1cccs1 (stereo unspecified)	-6	2
CC1Cc2ccccc2N1C(=O)Cc1cc(-c2ccco2)on1 (stereo unspecified)	0	-3
O=C(Nc1ccc(Br)cc1)/C(=C1\Nc2ccc([N+](=O)[O-])cc2N1)[N+](=O)[O-]	16	52*
CCN(Cc1ccccc1)S(=O)(=O)c1ccccc1Br	-61	-3
SMILES	mHTT-CaM PPI inh	Pf apPOL inh
COc1cccc(C2C(C(=O)Nc3ccccc3)=C(C)Nc3nc(-c4ccccc4)nn32)c1OC (stereo unspecified)	70*	7
O=C1OC2(CCCC2)OC(=O)C1=Cc1c[nH]c2ccccc12	7	-16
O=[N+]([O-])c1ccc(N=Cc2[nH]c3ccc(Br)c(Cl)c3c2O)cc1	27	1
CN(C)S(=O)(=O)Oc1ccc(-c2noc(-c3ccc(Oc4cc(Cl)cc(Cl)c4)o3)n2)cc1	.	59*
CSc1ccccc1NC(=O)Cc1csc(NC(=O)c2ncccn2)n1	100*	-24
O=C(c1cc(F)ccc1Cl)N1CCc2nc3cc[nH]n3c(=O)c2C1	3	0
COc1ccc(C2N(c3ccc(OC)c(Cl)c3)C(=O)C3CCCN32)cc1 (stereo unspecified)	-3	-4
CC(C)NC(=O)C1CCN(c2ncnc3c2oc2ccccc23)CC1	-5	-3
Cc1nc2cc(-c3ccccc3)nn2c(C(C)(C)C)c1C	13	-1
CC(C)CNC(=O)c1cncc(-c2ccc(F)cc2F)c1	1	37
Cc1c(Cl)cccc1-c1ccc(C(=O)Nc2ccccn2)o1	-4	-16
CN(Cc1ccsc1)C(=O)NC1CCCC1	0	-1
O=C(COc1ccccc1)N1CCN(c2nc(CN3CCOCC3)cs2)CC1	13	-2
Cc1ccc2[nH]c3c(c2c1)CC(NC(=O)CC(C)C)CC3 (stereo unspecified)	93*	0
CCN(CC)c1ccc(NC(=O)Cc2ccccc2)cc1	39	0
Cc1cccc(C2=NN(c3ccc(Br)cc3)[C@@H](C(=O)N3CCOC3=O)[C@@H]2c2ccccc2)c1	-78	0
CCCOc1ccc(-c2ccc(C#N)cc2)cc1	-47	4
CCOc1ccc(CN2CCCC2c2cc(C)no2)cc1OCC (stereo unspecified)	6	-6
NC(=O)COc1ccc2c(-c3ccccc3)cc(=O)oc2c1	-2	-2
COc1cccc(C2N(c3ccc(Cl)c(Cl)c3)C(=O)C3CCCN32)c1OC (stereo unspecified)	100*	-4
COc1cc(O)c(C(CC(=O)N2CCN(c3ccccc3)CC2)c2ccc3c(c2)OCO3)c(OC)c1 (stereo unspecified)	62*	0
O=C(c1ccco1)N1CCN(CC(=O)N2CCCc3c2c(=O)oc2ccc(O)cc32)CC1	1	8
CN(C)c1ccc(/C=C2\SC(N3CCCCCC3)=NC2=O)cc1	16	-6
O=C1OCCN1C(=O)[C@H]1[C@H](c2ccc(Cl)cc2)C(c2cccc(Cl)c2)=NN1c1ccccc1	46	-5
COc1ccc(-c2csc(Nc3ccc(O)cc3)n2)cc1OC	71*	-4
SMILES	mHTT-CaM PPI inh	Pf apPOL inh
CCN(CC)S(=O)(=O)c1ccc(C(=O)Nc2nnc(-c3cccs3)o2)cc1	27	0
OCCn1c(-c2ccc(F)cc2)csc1=Nc1ccc(F)cc1	44	-2
COc1ccc2[nH]cc(CCNC(=O)c3ccc(Cl)cc3)c2c1	14	2
COc1ccc(-n2c(C)cc(CN)c2C)cc1	64*	-1
CCc1ccc(NS(=O)(=O)c2ccc(OC)c(Br)c2)cc1	-22	-2
CC(CCc1ccccc1)NC(=O)CC1CCN(C(=O)C2CCCCC2)CC1 (stereo unspecified)	57*	6
N#Cc1cccc(C(=O)N2CCCn3nc(-c4ccncc4)cc3C2)c1	2	-1
COc1ccccc1Nc1ncnc2c1cnn2-c1ccc(C)cc1C	14	-3
CC(C)(C)N=C1Nc2ccccc2NC12CCCN(C(=O)NCc1cccc(F)c1)C2 (stereo unspecified)	99*	-4
CCN(CC)C(=O)CSc1nc2n[nH]c(C)c2c(=N)n1-c1ccc(C)c(Cl)c1	14	-3
Brc1cccc(C2C=C(c3cccs3)Nc3ncnn32)c1 (stereo unspecified)	13	65*
CCc1ccc(NC(=O)N2CCn3cccc3C2Cc2ccccc2)cc1 (stereo unspecified)	18	-2
CCc1ccc(N(CC(=O)N2CCOCC2)S(=O)(=O)c2ccccc2)cc1	1	0
N#Cc1cccc(CN2CCC(c3nc(-c4ccccc4)n[nH]3)CC2)c1	2	-16
COc1cc(C)ccc1OCCCCOc1ccccc1F	-50	-8
O=C(c1cccc2c1NC(c1ccc(Cl)cc1Cl)C1CC=CC21)N1CCCC1 (stereo unspecified)	-4	-4
CC(C)(C)N=C1Nc2ccccc2NC12CCCN(C(=O)c1ccccc1)C2 (stereo unspecified)	82*	-5
CC(=O)N(C1=C(N2CCCC2)C(=O)c2ccccc2C1=O)c1ccc(F)c(F)c1	100*	-4
CCOc1ccc(-c2[nH]nc3c2C(c2ccccc2F)C(C#N)=C(N)O3)c(OCC)c1 (stereo unspecified)	51*	1
CCOC(=O)C(=C(C)Nc1ccc(F)cc1)C1CC(=O)N(c2ccccc2)C1=O (stereo unspecified)	.	-8
